# Experimental data taken from PubChem BioAssay (Tox21).
# Inconclusive results are not listed. Unmarked numbers belong to inactive results. Calls of active or inactive are those of the source. Calls follow the shape of the dose curve; as a rule, active = well fitted curve in the direction sought with a large enough effect in the repeat runs; inconclusive = weak or mixed curves; inactive = no such curve, though single readings can be large; an effect the other way counts as inactive or inconclusive. Positions of bridges follow the written chain, without caps; N, C: chain ends. Non-standard residues stand in square brackets, D forms with d. Residues, ends and D or L forms follow the SMILES beside them. *: point of attachment. X2 = CC[C@H](C)CCCCC(=O)*; Orn = NCCC[C@H](N)C(=O)O; Dab = NCC[C@H](N)C(=O)O; Mpa = O=C(O)CCS
# Tested on: not listed separately
# Assay: qHTS assay to identify aromatase inhibitors - cell viability counter screen (AID 743084);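 also: cells stimulated with testosterone during compound exposure; nearly all actives have a fitted effect of over 55% in size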
# Settings: MCF-7 aro ERE viability, CellTiter-Fluor, 24 h; series mostly up to 70.3 µM; activity change, negative = cytotoxicity: at the top concentration
# % is scaled to controls: 0 for no effect and ±100 for the full control effect; potency is read from the fitted curve at half-maximal effect.
Structure (SMILES),"activity change, negative = cytotoxicity",Potency
O=C1O[C@H]2[C@H](O)[C@@H]1OC(O)[C@H]2O (some centres undefined),9.61%,–
CC(=O)Nc1ccc(NC(=S)NC(=O)c2ccc(C(C)(C)C)cc2)cc1,1.09%,–
CCSc1ccc2c(c1)N(CCCN1CCN(C)CC1)c1ccccc1S2,-4.97% [at 32.5 µM],–
CC[C@H]1OC(=O)[C@H](C)[C@@H](O[C@H]2C[C@@](C)(OC)[C@@H](O)[C@H](C)O2)[C@H](C)[C@@H](O[C@@H]2O[C@H](C)C[C@H](N(C)C)[C@H]2O)[C@](C)(O)C[C@@H](C)[C@@H]2N[C@@H](COCCOC)O[C@@H]([C@H]2C)[C@]1(C)O,8.59%,–
Cn1c(=O)c2c(ncn2CCOC(=O)C(C)(C)Oc2ccc(Cl)cc2)n(C)c1=O,-5.15%,–
O=C(O)c1ccc(OCCn2ccnc2)cc1,-0.937%,–
CO[C@@H]1[C@@H](O[C@@H]2O[C@H](C)[C@@H](O[C@H]3C[C@@](C)(O)[C@@H](OC(=O)CC(C)C)[C@H](C)O3)[C@H](N(C)C)[C@H]2O)[C@@H](CC=O)C[C@@H](C)[C@@H](O)/C=C/C=C/C[C@@H](C)OC(=O)C[C@H]1O,-11.7%,–
CCN(CC)CCOc1ccc2nc(N(C)C)sc2c1,8.89%,–
COCC1=C(C(=O)OC(C)OC(=O)OC(C)C)N2C(=O)[C@@H](NC(=O)/C(=N\OC)c3csc(N)n3)[C@H]2SC1 (some centres undefined),–,inactive
Cc1cccc(C)c1Nc1ncccc1C(=O)O,2.38%,–
CC1=C(/C=C/C(C)=C/C=C/C(C)=C/C=C/C=C(C)/C=C/C=C(C)/C=C/C2=C(C)C(=O)CCC2(C)C)C(C)(C)CCC1=O,-0.189%,–
CCC(=O)O[C@]1(C(=O)CCl)[C@@H](C)C[C@H]2[C@@H]3C[C@H](F)C4=CC(=O)C=C[C@]4(C)[C@@]3(F)[C@@H](O)C[C@@]21C,-6.18%,–
O=C1C(=O)c2ncccc2-c2cccnc21,-2.11%,–
CC[C@H](C)CCCCC(=O)N[C@@H](CCN)C(=O)N[C@H](C(=O)N[C@@H](CCN)C(=O)N[C@H]1CCNC(=O)[C@H]([C@@H](C)O)NC(=O)[C@H](CCN)NC(=O)[C@H](CCN)NC(=O)[C@H](CC(C)C)NC(=O)[C@@H](CC(C)C)NC(=O)[C@H](CCN)NC1=O)[C@@H](C)O (X2-[Dab]T[Dab][Dab][Dab][dL]L[Dab][Dab]T; lactam 4-C),-0.196%,–
O=C(NCCNCC(O)COc1ccc(O)cc1)N1CCOCC1 (centres undefined),16.9%,–
CCOc1ccc(C[C@H]2NC(=O)CCSSC[C@@H](C(=O)N3CCC[C@H]3C(=O)N[C@@H](CCCN)C(=O)NCC(N)=O)NC(=O)[C@H](CC(N)=O)NC(=O)[C@H]([C@@H](C)O)NC(=O)[C@H]([C@@H](C)CC)NC2=O)cc1 ([Mpa][dY](Et)ITNCP[Orn]G-NH2; disulfide 1-6),-3.5%,–
CC(C)CN(C[C@@H](O)[C@H](Cc1ccccc1)NC(=O)O[C@H]1CO[C@H]2OCC[C@H]21)S(=O)(=O)c1ccc(N)cc1,3.71%,–
CCCCCCCCCCCCCCCCCC(=O)OCC(C)O (centres undefined),–,18.8 µM (active)
CC(NNC(=O)c1ccccc1)c1ccccc1 (centres undefined),-0.0647%,–
CC(=O)O[C@H]1C(=O)[C@@]2(C)[C@H]([C@H](OC(=O)c3ccccc3)[C@]3(O)C[C@H](OC(=O)[C@H](O)[C@@H](NC(=O)c4ccccc4)c4ccccc4)C(C)=C1C3(C)C)[C@]1(OC(C)=O)CO[C@@H]1C[C@@H]2O,–,6.68 µM (active)
CCC(=O)NS(=O)(=O)c1ccc(-c2c(-c3ccccc3)noc2C)cc1,6.99%,–
CN(C(=O)CO)c1c(I)c(C(=O)NCC(O)CO)c(I)c(C(=O)NCC(O)CO)c1I (centres undefined),-1.57%,–
CC(C(=O)O)c1ccc(N2Cc3ccccc3C2=O)cc1 (centres undefined),4.09%,–

# Target: Aryl hydrocarbon receptor (Homo sapiens) (UniProt P35869)
# Sequence (P35869 whole entry, looked up): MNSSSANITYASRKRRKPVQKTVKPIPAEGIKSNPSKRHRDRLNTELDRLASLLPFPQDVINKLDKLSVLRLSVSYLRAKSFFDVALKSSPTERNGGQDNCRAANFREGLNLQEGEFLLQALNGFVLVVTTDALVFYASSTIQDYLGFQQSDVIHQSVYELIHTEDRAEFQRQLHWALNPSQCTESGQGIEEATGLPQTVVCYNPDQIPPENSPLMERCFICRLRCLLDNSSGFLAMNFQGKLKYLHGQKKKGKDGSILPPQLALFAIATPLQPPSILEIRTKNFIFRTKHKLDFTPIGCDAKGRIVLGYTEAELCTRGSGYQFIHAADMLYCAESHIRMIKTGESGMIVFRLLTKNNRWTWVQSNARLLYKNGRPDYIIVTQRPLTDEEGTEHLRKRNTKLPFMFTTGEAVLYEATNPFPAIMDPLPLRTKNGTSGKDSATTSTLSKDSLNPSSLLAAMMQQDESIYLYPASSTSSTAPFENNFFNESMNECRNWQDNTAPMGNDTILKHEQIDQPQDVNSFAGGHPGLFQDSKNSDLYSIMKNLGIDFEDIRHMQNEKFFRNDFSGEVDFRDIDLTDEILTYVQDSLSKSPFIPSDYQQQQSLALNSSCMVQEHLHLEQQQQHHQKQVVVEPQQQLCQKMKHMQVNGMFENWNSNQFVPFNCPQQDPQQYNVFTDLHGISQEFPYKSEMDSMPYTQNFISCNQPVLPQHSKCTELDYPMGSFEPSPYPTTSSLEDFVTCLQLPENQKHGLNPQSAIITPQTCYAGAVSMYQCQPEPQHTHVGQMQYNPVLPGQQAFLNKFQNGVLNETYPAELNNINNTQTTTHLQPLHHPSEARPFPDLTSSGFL
# Assay: qHTS assay to identify small molecule that activate the aryl hydrocarbon receptor (AhR) signaling pathway (AID 743085); also: nearly all actives have a fitted effect of over 15% in size;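 as to activation: HG2L7.5c1 human HepG2 liver cells with stably integrated DRE-driven firefly reporter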
# Settings: HepG2 AhR-luc (HG2L7.5c1), luciferase, 24 h; series mostly up to 70.3 µM; activation: at the top concentration
# In short: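 Reporter assay in engineered HepG2 line HG2L7.5c1, whose plasmid carries twenty dioxin responsive elements upstream of firefly luciferase. Treatment lasted 24 h at 37C; ONE-Glo luminescence gauged induction.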
Structure (SMILES),activation,Potency
O=C(O)c1cccc(/C=C2/C[C@@H]3[C@@H](/C=C/[C@@H](O)C4CCCCC4)[C@H](O)C[C@@H]3O2)c1,2.45%,–
CC1(C)S[C@@H]2[C@H](NC(=O)[C@H](N)c3ccccc3)C(=O)N2[C@H]1C(=O)OCOC(=O)[C@@H]1N2C(=O)C[C@H]2S(=O)(=O)C1(C)C,4.58%,–
NCCC(=O)[N-][C@@H](Cc1cnc[nH]1)C(=O)O.[Zn],-1.56%,–
CNc1cc(OC)c(C(=O)N[C@H]2CCN(Cc3ccccc3)[C@H]2C)cc1Cl,-1.07%,–
O=P(O)(O)OC(CO)CO,-3.43%,–
CCCCCCCCCCCCCCCC(=O)O[C@@H]1[C@@H](O)[C@@H](O)[C@@H]([C@H](NC(=O)[C@@H]2C[C@@H](CCC)CN2C)[C@H](C)Cl)O[C@@H]1SC,-2.39%,–
CC(=O)O[C@H]1C[C@@]2(C)[C@@H](C[C@@H](O)[C@H]3[C@@]4(C)CC[C@@H](O)[C@@H](C)[C@@H]4CC[C@@]32C)/C1=C(\CCC=C(C)C)C(=O)O,0.0506%,–
CC1=C[C@H](O)CC(C)(C)[C@H]1/C=C/C(C)=C/C=C/C(C)=C/C=C/C=C(C)/C=C/C=C(C)/C=C/C1=C(C)C[C@@H](O)CC1(C)C,0.548%,–
C[C@H](CSC(=O)c1ccccc1)C(=O)N1C[C@@H](Sc2ccccc2)C[C@H]1C(=O)O,5.1%,–
O=S(O)CNc1ccc(S(=O)(=O)c2ccc(NCS(=O)O)cc2)cc1,-1.11%,–
CC(=O)Nc1ccc(NC(=S)NC(=O)c2ccc(C(C)(C)C)cc2)cc1,–,1.5 µM (active)
CCSc1ccc2c(c1)N(CCCN1CCN(C)CC1)c1ccccc1S2,3.7% [at 32.5 µM],–
Cn1c(=O)c2c(ncn2CCOC(=O)C(C)(C)Oc2ccc(Cl)cc2)n(C)c1=O,-0.857%,–
O=C(O)c1ccc(OCCn2ccnc2)cc1,6.47%,–
CO[C@@H]1[C@@H](O[C@@H]2O[C@H](C)[C@@H](O[C@H]3C[C@@](C)(O)[C@@H](OC(=O)CC(C)C)[C@H](C)O3)[C@H](N(C)C)[C@H]2O)[C@@H](CC=O)C[C@@H](C)[C@@H](O)/C=C/C=C/C[C@@H](C)OC(=O)C[C@H]1O,–,inactive
COc1cc([C@@H]2c3cc4c(cc3C(O[C@@H]3O[C@@H]5COC(c6cccs6)O[C@H]5[C@H](O)[C@H]3O)C3COC(=O)[C@@H]32)OCO4)cc(OC)c1O (some centres undefined),0.159%,–

Structure (SMILES),activation,Potency
COCC1=C(C(=O)OC(C)OC(=O)OC(C)C)N2C(=O)[C@@H](NC(=O)/C(=N\OC)c3csc(N)n3)[C@H]2SC1 (some centres undefined),–,inactive
Cc1cccc(C)c1Nc1ncccc1C(=O)O,–,29.8 µM (active)
CC1=C(/C=C/C(C)=C/C=C/C(C)=C/C=C/C=C(C)/C=C/C=C(C)/C=C/C2=C(C)C(=O)CCC2(C)C)C(C)(C)CCC1=O,0.0794%,–
CCC(=O)O[C@]1(C(=O)CCl)[C@@H](C)C[C@H]2[C@@H]3C[C@H](F)C4=CC(=O)C=C[C@]4(C)[C@@]3(F)[C@@H](O)C[C@@]21C,–,3.35 µM (active)
O=C1C(=O)c2ncccc2-c2cccnc21,–,6.68 µM (active)
CC[C@H](C)CCCCC(=O)N[C@@H](CCN)C(=O)N[C@H](C(=O)N[C@@H](CCN)C(=O)N[C@H]1CCNC(=O)[C@H]([C@@H](C)O)NC(=O)[C@H](CCN)NC(=O)[C@H](CCN)NC(=O)[C@H](CC(C)C)NC(=O)[C@@H](CC(C)C)NC(=O)[C@H](CCN)NC1=O)[C@@H](C)O (X2-[Dab]T[Dab][Dab][Dab][dL]L[Dab][Dab]T; lactam 4-C),-0.111%,–
O=C(NCCNCC(O)COc1ccc(O)cc1)N1CCOCC1 (centres undefined),-1.02%,–
CCOc1ccc(C[C@H]2NC(=O)CCSSC[C@@H](C(=O)N3CCC[C@H]3C(=O)N[C@@H](CCCN)C(=O)NCC(N)=O)NC(=O)[C@H](CC(N)=O)NC(=O)[C@H]([C@@H](C)O)NC(=O)[C@H]([C@@H](C)CC)NC2=O)cc1 ([Mpa][dY](Et)ITNCP[Orn]G-NH2; disulfide 1-6),-2.03%,–
CC(C)CN(C[C@@H](O)[C@H](Cc1ccccc1)NC(=O)O[C@H]1CO[C@H]2OCC[C@H]21)S(=O)(=O)c1ccc(N)cc1,5.5%,–
CCCCCCCCCCCCCCCCCC(=O)OCC(C)O (centres undefined),-0.953%,–
CC(NNC(=O)c1ccccc1)c1ccccc1 (centres undefined),–,11.9 µM (active)
CC(=O)O[C@H]1C(=O)[C@@]2(C)[C@H]([C@H](OC(=O)c3ccccc3)[C@]3(O)C[C@H](OC(=O)[C@H](O)[C@@H](NC(=O)c4ccccc4)c4ccccc4)C(C)=C1C3(C)C)[C@]1(OC(C)=O)CO[C@@H]1C[C@@H]2O,-0.441%,–
CCC(=O)NS(=O)(=O)c1ccc(-c2c(-c3ccccc3)noc2C)cc1,-1.68%,–
CN(C(=O)CO)c1c(I)c(C(=O)NCC(O)CO)c(I)c(C(=O)NCC(O)CO)c1I (centres undefined),-0.271%,–
CC(C(=O)O)c1ccc(N2Cc3ccccc3C2=O)cc1 (centres undefined),–,0.0596 µM (active)
